# Source: PubChem
# CHX counter = Cycloheximide Counterscreen for Small Molecule Inhibitors of Shiga Toxin. cell reporter, cycloheximide protein synthesis inhibition counterscreen. max response, %. 300,000 tested, 12% active. AID 2314, 2010; in the data active means max response mostly above about 13%, no sharp cut-off; inactive means mostly below about 14%; further: read at 38.3 µM for the half of the compounds with a filed dose; 0% is about no effect
# HCV inh = qHTS Assay for Inhibitors of Hepatitis C Virus (HCV) | Huh7.5.1 HCVcc-Cre infection, luciferase reporter, 44 h | 340,000 tested, 3.4% active | Potency, µM (doses to about 41.8 µM), without a hit: top-dose activity change, negative = inhibition, usual class: inhibitors; further: potency means the concentration at half of the fitted maximal effect; on the % scale 0 is the no-effect control and ±100 the full control effect
#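 A cell-based infection assay in which seeded cells (1,000 per well) receive test compound after 4 h, are inoculated with HCVcc-Cre at approximately 0.5 moi, and are incubated 44 h before luminescence detection.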
# Pf growth 96h = Primary qHTS for delayed death inhibitors of the malarial parasite plastid, 96 hour incubation; P. falciparum luciferase reporter growth, 96 h; Potency, µM (series often up to 28.7 µM), without a hit: at the highest dose activity change, negative = inhibition, hits mostly inhibitors; 320,000 tested, 6.9% active; AID 504834, 2011; further: potency means the concentration at half of the fitted maximal effect; on the % scale 0 is the no-effect control and ±100 the full control effect
#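 Plates of compound plus infected erythrocytes (2% hematocrit, 0.05% parasitemia final) incubate 96 hours, 37 C, 5% CO2. Detection reagent added; reduced luminescence from the parasites' luciferase reporter flags inhibition.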
# Pf growth 48h = Primary qHTS for delayed death inhibitors of the malarial parasite plastid, 48 hour incubation | P. falciparum luciferase growth in erythrocytes, 48 h | Potency, µM (highest dose often 28.7 µM), for the others: top-dose activity change, negative = inhibition, most hits filed as inhibitors | 310,000 tested, 5.9% active; further: potency means the concentration at half of the fitted maximal effect; on the % scale 0 is the no-effect control and ±100 the full control effect
#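 Erythrocytes infected with P. falciparum carrying an integrated firefly luciferase reporter (2% hematocrit, 0.1% parasitemia final) were exposed to compounds in RPMI 1640 with 0.5% Albumax at 37 C, 5% CO2. Growth inhibition was scored as reduced luminescence.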
# HCMV inh = qHTS Assay for inhibitors of the human cytomegalovirus (HCMV); HFF cells, HCMV-luciferase reporter, 72 h; stronger effect = lower value; activity change, negative = inhibition, % at 57.5 µM; 410,000 tested, 4.5% active; in the data active means activity change below about -60%; inconclusive means no clear call, values can overlap the other calls; inactive means above about -39%; further: on the % scale 0 is the no-effect control and ±100 the full control effect
#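 Compounds were evaluated in HFFs infected with an HCMV luciferase reporter virus (MOI 1 PFU/cell). Luciferase in lysates collected 72 h post infection served as the replication measure.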
# Shiga inhibitor = A qHTS for Small Molecule Inhibitors of Shiga Toxin; Vero cells, Shiga toxin protein synthesis inhibition reporter; inhibition, % at 38.7 µM; 290,000 tested, 9.2% active; AID 2315, 2010; in the data active means inhibition mostly above about 28%, no sharp cut-off; inactive means mostly below about 43%; further: 0% is about no effect
# Active calls of the source: *; u = inconclusive; x = not tested or not shown. A selection: hits, their analogues and other compounds. The true share with any hit is near 21%. Unless noted, the call rests on the fitted dose curve; in most records, active means well fitted inhibition curve with a large enough effect; inconclusive means small, poorly fitted or top-dose-only effect, or another doubt; inactive means no such curve, though single readings can be large or run the other way.
SMILES,CHX counter,HCV inh,Pf growth 96h,Pf growth 48h,HCMV inh,Shiga inhibitor
Cc1cc(CSc2ccccc2)ccc1NC(=O)c1ccc(C)c([N+](=O)[O-])c1,-1,-28%,12%,6%,-36,-1
COc1ccc(/C=N/Nc2c(Cl)cc(Cl)cc2Cl)cc1CN1CCOCC1,-2,-29%,0%,u,23,17
COc1ccc(S(=O)(=O)N(Cc2ccccc2)Cc2nc(-c3ccccc3)no2)cc1,1,u,x,13µM*,11,-2
CC1=C(C(=O)N2CCCCCC2)CC(CC(=O)NCc2cccc3ccccc23)C(=O)N1CCC1=CCCCC1 (centres undefined),x,x,x,x,-13,x
COc1cccc(NC(=S)N(Cc2ccccn2)Cc2ccccc2Cl)c1,-1,u,62%,u,-60*,24
CN=C(NC1CCCCC1)c1ccc(Cl)cc1,-3,24%,18%,11%,-60*,-3
COc1ccc(OC)c(CCNC(=O)c2ccc(CS(=O)Cc3cccc(Cl)c3)o2)c1 (centres undefined),2,u,4.1µM*,u,-38,0
CCC(C)NC(=O)c1cn(CC)c2cc(N3CCN(C)CC3)c(F)cc2c1=O (centres undefined),-1,u,-22%,u,4,-7
CC(C)CN(C(=O)CN1CCOCC1)c1c(N)n(CC(C)C)c(=O)[nH]c1=O,-4,4%,u,21%,-72*,-14
CCOC(=O)c1c(C)n(OCc2ccccc2)c2ccc3nonc3c12,0,u,u,u,-13,14
COc1ccc(C(=O)N2CCc3cc(OC)c(OC)cc3C2)cc1OC,-3,-18%,u,17%,15,-8
CCOC(=O)Cn1c2ccccc2c2nc3ccccc3nc21,12*,7%,60%,28%,37,28
Cc1ccc(-c2cc(-c3ccc4c(c3)NC(=O)CO4)nc3c2COc2ccccc2-3)cc1,x,x,x,x,-2,x
CCCCN(CC)S(=O)(=O)c1ccc(C(=O)N=c2sc3cc(NC(C)=O)ccc3n2C)cc1,-3,u,u,-15%,-72*,-23
Cc1noc(C)c1C(=O)Nc1nc(C23CC4CC(CC(C4)C2)C3)cs1,14,u,1%,12µM*,-16,45
CCn1c(=O)c(CCC(=O)N2CCN(c3ccccn3)CC2)c(C)c2c(C)nn(-c3cccc(C)c3)c21,0,14%,u,9.3µM*,3,-3
O=[N+]([O-])c1cccc(-n2nnnc2CNCc2ccccc2)c1,-3,5%,-23%,28%,u,-12
CCn1nc(C(=O)OCc2c(C)noc2C)c2ccccc2c1=O,3,43%,1%,-5%,-23,-13
CC(=O)c1cccc(NC(=O)c2ccc(NS(C)(=O)=O)cc2)c1,7,u,x,16%,39,6
Cc1ccccc1CS(=O)(=O)Cc1ccc(C(=O)NCCc2ccc(Cl)cc2)o1,x,x,x,x,0,x
NS(=O)(=O)c1ccc(CCNc2ccccc2[N+](=O)[O-])cc1,36*,-12%,33%,57%,31,77*
O=C(c1cc2c(s1)CCCC2)N1CCC2(CC1)OCCO2,22*,-4%,x,33%,50,76*
Cc1ccc2c(Br)cc(Br)c(O)c2n1,x,x,6.7µM*,12µM*,x,x
CCCCNC(=S)NNC(=O)c1csc(C)c1C,-3,30%,12%,30%,29,14
N/C(Cc1ccc([N+](=O)[O-])cc1)=N\OC(=O)c1ccco1,35*,12%,19%,41%,42,35*
SMILES,CHX counter,HCV inh,Pf growth 96h,Pf growth 48h,HCMV inh,Shiga inhibitor
COc1cccc(NC(=O)CNC(=O)[C@@H]2Cc3ccccc3CN2C(=O)OC(C)(C)C)c1,-2,-1%,-20%,u,-37,-10
O=C(CSc1nncc2ccccc12)N1CCCCC1,45*,-6%,-34%,7%,-64*,40
Cn1/c(=N/NC(=O)c2ccccc2Br)sc2ccccc21,36*,12%,147%,57%,-13,87*
CN(C)c1ccc(C=NNC(=O)c2cccc3ccccc23)c(Cl)c1,x,u,x,x,-34,x
Cc1ccc2c(CNCc3ccccc3)cc(=O)oc2c1,3,-15%,u,-28%,-34,17
COc1ccc(-c2cc(COc3ccccc3)on2)cc1,49*,u,118%,191%,-14,67*
CC(=O)c1cc2c(cc1NC(=O)c1ccc(Cl)cc1)OCCO2,-2,1%,-27%,36%,13,x
CN(C)S(=O)(=O)c1ccc(C(=O)Nc2nc(-c3cccs3)cs2)cc1,-9,10µM*,u,x,-81*,-21
COc1ccccc1CNC(=O)CCC1N=C2c3ccccc3N=C(SCC(=O)Nc3ccc(N(C)C)cc3)N2C1=O (centres undefined),x,x,x,x,44,x
Nc1c(CNCc2nnn(Cc3ccccc3)c2N)nnn1Cc1ccccc1,x,x,x,x,-32,x
O=C(CSc1nnc(SCc2ccccc2)s1)N/N=C/c1c(Cl)cccc1Cl,4,-1%,-20%,51%,u,0
NC(=O)c1ccccc1NC(=S)NC(=O)c1ccc(Br)o1,35*,3%,24%,34%,108,56*
O=C(Oc1ccc(Cl)c2cccnc12)N1CCCCCC1,17,-25%,81%,33%,-100*,44
COc1ccc(OC)c(CNc2nc3ccccc3n2CCN2CCCCC2)c1,-4,11µM*,x,u,-30,-7
Cc1cnc(C(=O)Nc2ccc(C)c(S(=O)(=O)N3CCCCCC3)c2)cn1,x,-18%,0%,u,-37,x
C/C(CC(=O)Nc1ccc(N(C)C)cc1)=N\NC(=O)c1ccccc1Cl,x,x,x,x,-29,x
CCOc1ccc(S(=O)(=O)N2CCC(C(=O)Nc3cccc(NC(C)=O)c3)CC2)cc1,-7,2%,11%,-11%,12,-13
C=CCC(CC(O)COCCC)C(=O)NNC(=S)Nc1ccccc1 (centres undefined),36*,-1%,u,-29%,18,71*
CC(C)C[C@@H](CN1CCC[C@@H]1CN1C(=O)C(=O)NC[C@@H]1Cc1ccccc1)N1C[C@H](Cc2ccccc2)N(CC2CCCCC2)C(=O)C1=O,x,x,x,x,-35,x
Cc1ccc(OCC(=O)O/N=C(\N)Cc2cccs2)cc1C,x,u,x,x,2,x
